Source: PubChem
This is a sample that favours compounds with a hit; in the whole collection about 2.6% have one here.
GFP derepression – derepresses silenced GFP locus in mouse C127i cells; mouse C127i GFP locus derepression, cytometry, 30 h; Potency, µM (highest dose often 46.1 µM); 0.09% of 68,000 active; AID 597
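Derepression screen: silenced CMV-GFP reporter in murine C127i cells, 30 h compound incubation at 37 C, washed cells imaged by laser-scanning cytometer to enumerate GFP-expressing objects of 20 to 120 um.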
HBB splice mod – hemoglobin beta splicing modulation; 0.06% of 65,000 active; Potency, µM (doses to about 46.1 µM), actives largely listed as activators; HBB splicing reporter cell assay, activation; EGFP reporter with mutant IVS2-654 intron; response scale: normalised to 500 nM splice-correcting PNA; AID 925
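HeLa cells stably expressing EGFP interrupted by mutant beta-globin intron 2 (IVS2-654), 500/well in 2% FCS. Treated with compound for 2 days at 37C. Splicing correction scored as total well GFP intensity (488 nm excitation, 500-520 nm emission); 500 nM antisense PNA served as control.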
FLuc inh – firefly luciferase inhibition; purified firefly luciferase, luminescence, 8 min; P08659; 2.2% of 72,000 active; Potency, µM (top dose mostly 57.1 µM), hits mostly inhibitors; AID 411; also: nearly all actives have a fitted effect of over 40% in size
Target sequence (P08659 whole entry, looked up): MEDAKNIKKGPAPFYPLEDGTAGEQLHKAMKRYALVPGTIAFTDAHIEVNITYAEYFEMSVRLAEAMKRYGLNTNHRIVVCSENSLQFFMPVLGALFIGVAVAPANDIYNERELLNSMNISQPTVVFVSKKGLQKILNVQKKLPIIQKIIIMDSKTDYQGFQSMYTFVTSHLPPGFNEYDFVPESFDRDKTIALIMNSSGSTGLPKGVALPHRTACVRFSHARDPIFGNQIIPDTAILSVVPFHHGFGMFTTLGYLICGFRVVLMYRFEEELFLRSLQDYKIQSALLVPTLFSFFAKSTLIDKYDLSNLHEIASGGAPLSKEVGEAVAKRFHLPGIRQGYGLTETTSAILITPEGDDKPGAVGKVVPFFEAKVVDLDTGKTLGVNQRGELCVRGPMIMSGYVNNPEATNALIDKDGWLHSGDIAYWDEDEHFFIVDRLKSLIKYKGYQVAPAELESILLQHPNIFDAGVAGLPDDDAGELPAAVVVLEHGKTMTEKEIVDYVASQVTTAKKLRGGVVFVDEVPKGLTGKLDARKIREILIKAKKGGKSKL
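Titration-based qHTS; buffer 50 mM imidazole pH 7.2, 50 mM KCl, 7 mM MgCl2, 10 uM ATP, 0.01% Tween 20, 0.05% BSA; luciferase/luciferin detector mix added after compound; 8 min, ambient; luminescence.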
Bst PK mod – alters activity of Bacillus stearothermophilus pyruvate kinase; Potency, µM; 1.2% of 51,000 active; AID 361; purified pyruvate kinase, luminescence ATP production; ribose 5-phosphate activator present at AC10; in the data active = potency below about 11 µM; inconclusive = mostly about 12 µM to 25 µM;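 the screen sought inhibitors and activators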
Each line names hits and unclear results; the compound was inactive in the other large screens. Unless noted, calls follow the shape of the dose curve; as a rule, active = well fitted curve in the direction sought with a large enough effect; inconclusive = small, poorly fitted or top-dose-only effect, or another doubt; inactive = no such curve, though single readings can be large; an effect the other way counts as inactive or inconclusive.

COc1cccc(-c2cncnc2Nc2ccccc2)c1	none (no result: Bst PK mod)
C/C(CCC(=O)OC[C@@H]1O[C@H](C#Cc2ccccc2)C=C[C@@H]1Oc1ccc(C)cc1)=N/OC[C@@H](C)[C@H](OCc1ccccc1)C(C)C	none (no result: GFP derepression, Bst PK mod)
Cc1ccc(-c2nnc(-c3cccc(Br)c3)o2)cc1	none (no result: HBB splice mod, Bst PK mod)
CN1C=CC(=C2C(=O)c3ccccc3C2=O)C=C1	FLuc inh 7.94µM (no result: Bst PK mod)
N#Cc1cc(-c2ccccc2)oc1NC(=O)c1ccco1	FLuc inh 25.1µM (no result: Bst PK mod)
CCOC(=O)CCn1nc(-c2ccc(Cl)cc2)cc1N	none (no result: Bst PK mod)
CCOC(=O)c1csc(NC(=O)CSc2nnnn2CC)n1	none
CCOc1ccc(NC(=O)c2ccco2)cc1	FLuc inh 12.6µM
c1cc2c3c(c1)ccc1cccc(c13)C2	none (no result: GFP derepression, FLuc inh, Bst PK mod)
CC(NC(=O)C1CCN(c2nnc(-n3cccc3)s2)CC1)C12CC3CC(CC(C3)C1)C2 (stereo unspecified)	Bst PK mod 8.25
Cc1nc2sccn2c1-c1nc(-c2cc3ccccc3o2)cs1	Bst PK mod inconclusive
CCOC(=O)C(/C(N)=N/C(=O)Nc1ccccc1)=C(\C)O	FLuc inh 12.6µM (no result: Bst PK mod)
N=C1Sc2ccccc2C2=NCCCN12	FLuc inh 3.2µM (no result: Bst PK mod)
O=C(Nc1nc2ccccc2s1)C1CCCO1 (stereo unspecified)	none (no result: Bst PK mod)
COCCNC(=O)[C@H](C)/C=C/C(NC(=O)OCc1ccccc1)c1ccc(C(=O)OC)cc1 (stereo partly specified)	none (no result: GFP derepression, FLuc inh, Bst PK mod)
CCC(=O)Nc1ccc(NC(=O)c2cccc(OC)c2)nc1	FLuc inh 12.6µM (no result: Bst PK mod)
CCCC1C(c2ccco2)NC(c2ccco2)CC1(C)O (stereo unspecified)	FLuc inh 13µM, Bst PK mod inconclusive
O=C(Nc1nc(-c2ccc3c(c2)OCO3)cs1)C1CC1	FLuc inh 12.6µM (no result: GFP derepression, Bst PK mod)
CC(=O)N1[C@H](Cc2ccccc2)C=C[C@]1(C)C(=O)NCc1ccccn1	none (no result: GFP derepression, FLuc inh, Bst PK mod)
Cc1ccc(-c2nnc(-c3ccccc3)o2)cc1Br	none (no result: HBB splice mod)
C=C1[C@@H](C)C2[C@H](Cc3ccccc3)NC(=O)[C@]23OC(=O)CC[C@H](O)CCC[C@H](C)C/C=C/[C@H]3[C@@H]1O (stereo partly specified)	none (no result: HBB splice mod)
O=C(Nc1nc(-c2nc3ccccc3s2)cs1)C1CC1	FLuc inh 5.01µM (no result: GFP derepression, Bst PK mod)
Cc1ccc(-c2nnc(-c3ccc4ccccc4c3)o2)cc1	none (no result: Bst PK mod)
O=c1c(-c2ccccc2)nc2cnc(Oc3ccccc3)nc2n1Cc1cccs1	none (no result: Bst PK mod)
Clc1ccc2c(c1)C1OCCC1C(c1ccco1)N2 (stereo unspecified)	FLuc inh 16µM, Bst PK mod 9.6 (no result: HBB splice mod)
Nc1nc2ccc(N3CCOCC3)cc2s1	FLuc inh 16µM
CCCCCCCCCCCCCCCC(=O)O[C@H](CC(=O)O)C[N+](C)(C)C	none (no result: Bst PK mod)
Cc1noc(C)c1C(=O)N1CCC2(CC1)CCN(c1ccncc1)CC2	none (no result: Bst PK mod)
CCOC(=O)c1ccc2nc(NC(=O)c3ccco3)sc2c1	FLuc inh 15.8µM (no result: HBB splice mod)
CCN1C=CC(=C2C(=O)c3ccccc3C2=O)C=C1	FLuc inh 0.316µM (no result: Bst PK mod)
O=C(Nc1nc(-c2nc3ccccc3s2)cs1)c1ccco1	none (no result: GFP derepression, Bst PK mod)
CC1(C)Cc2c(sc(NC(=O)c3ccc(Br)o3)c2C#N)CO1	FLuc inh 10µM (no result: HBB splice mod, Bst PK mod)
Nc1c(Br)cc2oc(-c3ccccc3)nc2c1Br	none (no result: HBB splice mod, Bst PK mod)
O=C(Nc1ccc(Oc2ccc(NC(=O)c3ccco3)c(NC(=O)c3ccco3)c2)cc1)c1ccco1	none
OCCNc1ncnc2c1ncn2[C@@H]1O[C@@H](CO)[C@H](O)[C@@H]1O	none (no result: Bst PK mod)
O=C(CSc1ncnc2sc3c(c12)CCCCC3)NCc1ccco1	none
Nc1ccc2oc(-c3ccccn3)nc2c1	FLuc inh 20µM (no result: Bst PK mod)
Cc1ccc(NCc2nc3ccccc3n2C)cc1	FLuc inh 12.6µM, Bst PK mod inconclusive
O=C(CSc1ncnc2sc3c(c12)CCCC3)c1ccco1	FLuc inh 32µM (no result: Bst PK mod)
N#CCCN1CCN(C(=S)c2ccc(-c3cccc(Cl)c3)o2)CC1	none (no result: Bst PK mod)
O=C(O)c1cc(-c2ccco2)nc2ccccc12	none
Clc1ccc2oc(-c3ccccn3)nc2c1	FLuc inh 15.8µM, Bst PK mod inconclusive (no result: HBB splice mod)
COC(=O)[C@H]1[C@@H]2C[C@H]3c4[nH]c5ccccc5c4CCN3C[C@@H]2CC[C@@H]1O	none (no result: HBB splice mod, Bst PK mod)
Cc1ccc2nc(Nc3ccc4[nH]c(=O)[nH]c4c3)c(-n3nc(C)cc3C)nc2c1	FLuc inh 3.98µM, Bst PK mod 7.48
